{"source": "PubChem BioAssay AID1117288", "about": "(Broad Institute, 2014)", "target": "Leucyl-cystinyl aminopeptidase (Mus musculus) (UniProt Q8C129)", "sequence (Q8C129 whole entry, looked up)": "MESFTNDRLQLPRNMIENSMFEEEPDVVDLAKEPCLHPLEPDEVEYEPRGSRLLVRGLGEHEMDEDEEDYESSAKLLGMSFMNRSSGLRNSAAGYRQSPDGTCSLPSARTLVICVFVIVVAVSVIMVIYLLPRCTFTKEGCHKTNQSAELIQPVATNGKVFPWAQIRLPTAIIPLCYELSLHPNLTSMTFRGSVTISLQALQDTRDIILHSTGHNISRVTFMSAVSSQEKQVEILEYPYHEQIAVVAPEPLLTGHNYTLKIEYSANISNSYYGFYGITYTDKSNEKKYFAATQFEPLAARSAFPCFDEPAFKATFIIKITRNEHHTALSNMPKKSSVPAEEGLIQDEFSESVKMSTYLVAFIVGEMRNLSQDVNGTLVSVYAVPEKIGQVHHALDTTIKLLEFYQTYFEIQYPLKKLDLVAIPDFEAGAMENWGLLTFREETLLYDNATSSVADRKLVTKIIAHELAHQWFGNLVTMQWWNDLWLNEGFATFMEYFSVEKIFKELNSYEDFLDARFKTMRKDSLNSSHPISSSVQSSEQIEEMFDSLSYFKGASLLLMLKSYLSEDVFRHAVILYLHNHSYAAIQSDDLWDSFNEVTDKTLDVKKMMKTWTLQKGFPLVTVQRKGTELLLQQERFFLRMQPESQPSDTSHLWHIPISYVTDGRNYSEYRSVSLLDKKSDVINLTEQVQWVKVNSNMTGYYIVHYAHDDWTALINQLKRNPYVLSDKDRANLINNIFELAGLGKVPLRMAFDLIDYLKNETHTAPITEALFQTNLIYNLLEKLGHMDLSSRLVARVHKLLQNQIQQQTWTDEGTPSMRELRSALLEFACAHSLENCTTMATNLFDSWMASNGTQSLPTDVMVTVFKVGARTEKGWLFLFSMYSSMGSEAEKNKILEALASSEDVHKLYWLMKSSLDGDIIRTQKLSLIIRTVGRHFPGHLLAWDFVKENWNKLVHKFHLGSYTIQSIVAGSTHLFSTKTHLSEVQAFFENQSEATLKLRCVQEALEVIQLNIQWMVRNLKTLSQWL", "assay": "IRAP enzyme inhibitors, dose response, selectivity assay for ERAP1 modulator project, biochemical, dry powder samples, set 3 (AID 1117288)", "note": "Measured potencies and affinities stand elsewhere. Records with an inconclusive call do not appear. Calls of active or inactive are those of the source.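 The calls were made as follows: active = compound whose fitted half-inhibition dose sits at or below twice its top tested dose in every test run; inconclusive = test runs disagree, or every run is unclear; inactive = inactive in every test run.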"}
{"smiles": "COC(=O)c1ccc(OC)c(S(=O)(=O)Nc2cc(C(F)(F)F)ccc2N2CCCCC2)c1", "values": [{"measurement": "outcome", "result": "inactive"}]}
{"smiles": "COc1ccc(C(=O)O)cc1S(=O)(=O)Nc1cc(C(F)(F)F)ccc1N1CCOCC1", "values": [{"measurement": "outcome", "result": "inactive"}]}
{"smiles": "COc1ccc(C(=O)O)cc1S(=O)(=O)N1CCN(c2ccc(C(F)(F)F)cc2N)CC1", "values": [{"measurement": "outcome", "result": "inactive"}]}
{"smiles": "COc1ccc(C(=O)O)cc1S(=O)(=O)Nc1ccccc1N1CCCCC1", "values": [{"measurement": "outcome", "result": "inactive"}]}
{"smiles": "Cc1ccc(S(=O)(=O)Nc2cc(C(F)(F)F)ccc2N2CCCCC2)cc1C(=O)O", "values": [{"measurement": "outcome", "result": "inactive"}]}
{"smiles": "COc1ccc(C(=O)O)cc1S(=O)(=O)Nc1ccc(N2CCCCC2)cc1C(F)(F)F", "values": [{"measurement": "outcome", "result": "inactive"}]}
{"smiles": "COc1ccc(C(=O)O)cc1S(=O)(=O)Nc1cc(C)ccc1N1CCCCC1", "values": [{"measurement": "outcome", "result": "inactive"}]}
{"smiles": "Cc1ccc(C(=O)O)cc1S(=O)(=O)Nc1cc(C(F)(F)F)ccc1N1CCCCC1", "values": [{"measurement": "outcome", "result": "inactive"}]}
{"smiles": "O=C(O)c1cc(F)cc(S(=O)(=O)Nc2cc(C(F)(F)F)ccc2N2CCCCC2)c1", "values": [{"measurement": "outcome", "result": "inactive"}]}
{"smiles": "O=C(O)c1ccc(Br)c(S(=O)(=O)Nc2cc(C(F)(F)F)ccc2N2CCCCC2)c1", "values": [{"measurement": "outcome", "result": "inactive"}]}
{"smiles": "COc1ccc(C(=O)O)cc1S(=O)(=O)Nc1cc(C(F)(F)F)ccc1N(C)C", "values": [{"measurement": "outcome", "result": "inactive"}]}
{"smiles": "COc1ccc(C(=O)O)cc1S(=O)(=O)N(C)c1cc(C(F)(F)F)ccc1N1CCCCC1", "values": [{"measurement": "outcome", "result": "inactive"}]}
{"smiles": "COc1ccc(C(=O)O)cc1S(=O)(=O)Nc1cc(C(F)(F)F)ccc1N1CCN(C)CC1", "values": [{"measurement": "outcome", "result": "inactive"}]}
{"smiles": "O=C(O)c1cccc(S(=O)(=O)Nc2cc(C(F)(F)F)ccc2N2CCCCC2)c1", "values": [{"measurement": "outcome", "result": "inactive"}]}
{"smiles": "COc1ccc(C(=O)O)cc1S(=O)(=O)Nc1cccc(N2CCCCC2)c1C(F)(F)F", "values": [{"measurement": "outcome", "result": "inactive"}]}
{"smiles": "COc1ccc(C(=O)O)cc1S(=O)(=O)Nc1cc(F)ccc1N1CCCCC1", "values": [{"measurement": "outcome", "result": "inactive"}]}
{"smiles": "COc1ccc(C(=O)O)cc1S(=O)(=O)Nc1cc(C(F)(F)F)ccc1N1CCCCC1", "values": [{"measurement": "outcome", "result": "inactive"}]}
{"smiles": "O=C(O)c1ccc(Cl)c(S(=O)(=O)Nc2cc(C(F)(F)F)ccc2N2CCCCC2)c1", "values": [{"measurement": "outcome", "result": "inactive"}]}
